Rows were chosen to be rich in hits. Some 4.2% of all compounds tested hit in one or more screens of this group.
Mtb FBA inh – Mtb fructose-bisphosphate aldolase inhibition; P9WQA3; purified M. tuberculosis FBA, fluorescence read-out; inhibition, % at 1 µM; 360,000 compounds, 2.3% hits; in the data active = inhibition above about 27%;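 note: 0% = vehicle and 100% = reference inhibitor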
GDH-TPI counter – GDH-TPI coupled enzyme inhibition counter-screen. GDH-TPI coupled enzyme counterscreen, NADH absorbance. inhibition, % at 4.8 µM. 360,000 compounds, 1.2% hits. AID 588335;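 note: 0% = DMSO wells and 100% = wells lacking the enzyme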
RecA intein inh – blocks M. tuberculosis RecA intein splicing; 290,000 compounds, 0.75% hits; P9WHJ3; AID 2221; inhibition, % (concentration not given with the values); cell-free RecA intein splicing, fluorescence; in the data active = inhibition above about 30%;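 note: 0% = vehicle wells and 100% = reference inhibitor control wells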
Target sequence (P9WHJ3 whole entry, looked up): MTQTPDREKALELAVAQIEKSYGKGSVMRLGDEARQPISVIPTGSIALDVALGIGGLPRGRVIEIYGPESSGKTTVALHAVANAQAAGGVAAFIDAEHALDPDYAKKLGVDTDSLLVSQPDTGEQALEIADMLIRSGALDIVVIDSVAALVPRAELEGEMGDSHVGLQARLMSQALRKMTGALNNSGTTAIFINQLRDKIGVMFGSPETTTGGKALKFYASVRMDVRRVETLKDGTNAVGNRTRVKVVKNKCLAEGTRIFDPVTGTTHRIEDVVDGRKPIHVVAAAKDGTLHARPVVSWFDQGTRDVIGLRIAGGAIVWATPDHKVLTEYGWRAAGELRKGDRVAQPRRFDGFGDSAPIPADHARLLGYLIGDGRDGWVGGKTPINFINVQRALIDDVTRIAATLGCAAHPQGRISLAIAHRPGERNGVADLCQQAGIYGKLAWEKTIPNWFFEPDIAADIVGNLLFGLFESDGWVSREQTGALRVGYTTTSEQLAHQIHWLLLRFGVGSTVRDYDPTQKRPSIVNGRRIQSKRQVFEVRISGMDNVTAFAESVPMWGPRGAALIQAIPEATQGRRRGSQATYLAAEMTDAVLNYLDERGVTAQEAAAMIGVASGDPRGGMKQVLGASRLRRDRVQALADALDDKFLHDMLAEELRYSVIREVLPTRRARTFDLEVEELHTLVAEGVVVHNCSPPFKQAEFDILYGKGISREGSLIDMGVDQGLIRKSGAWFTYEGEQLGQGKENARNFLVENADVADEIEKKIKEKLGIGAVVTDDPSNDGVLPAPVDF
CCHF vOTU inh – CCHFV vOTU protease inhibition | AID 651958 | inhibition, % at 11.5 µM | Pep-AMC fluorescence | 370,000 compounds, 0.55% hits; note: 0% = vehicle wells with enzyme and 100% = no enzyme wells
GFP chromo cs – counter-screen: blocks GFP chromophore formation. 2,100 compounds, 83% hits. EC50, µM. cell-free GFP chromophore formation, fluorescence. shares compounds with RecA intein inh; call rule not given here
* hit, by the source's call; . = no result shown. Cut-off read from the data, not from the text of the source, unless noted: active = inhibition above about 30%; inactive = the rest.

SMILES	Mtb FBA inh	GDH-TPI counter	RecA intein inh	CCHF vOTU inh	GFP chromo cs
Cc1ccnc(NC(=O)COc2ccc3c(c2)CCC3)c1	0	0	-2	-3	.
CC(C)=CCC/C(C)=C/Cc1c(O)ccc(C(=O)/C=C/c2ccc(O)cc2)c1O	-3	16	44*	26	>38
Nc1nc(NCCOCCO)nc(NCc2ccccc2)c1[N+](=O)[O-]	2	27	-2	-2	.
O=C(Oc1ccccc1N1C(=O)CCC1=O)c1ccco1	1	-2	36*	6	>38
COC(=O)c1sc(-c2ccc(Cl)cc2)cc1NC(=O)/C=C/C(=O)O	0	21	70*	4	27*
O=C(CCl)N(C/C=C/c1ccccc1)c1ccc2c(c1)OCCO2	7	7	85*	-3	3*
CC(C)NC(=S)NC1(C)CCS(=O)(=O)C1 (centres undefined)	3	5	48*	-15	>38
N#CC(C#N)C(c1ccsc1)c1c(-c2ccccc2)[nH][nH]c1=O (centres undefined)	1	11	86*	2	7.6*
C/C(=N/NC(=O)Cc1cc(=O)[nH][nH]1)c1ccc([N+](=O)[O-])cc1	-1	8	84*	4	7.4*
Cc1[nH][nH]c(=O)c1C(c1ccc(N(C)C)c(Br)c1)c1c(C)[nH][nH]c1=O	-4	1	97*	12	0.47*
[O-]C1=N/[N+](=C/c2ccccc2)CC1	0	8	81*	0	30*
O=C(NCc1cccnc1)c1ccc(-c2cc(Cl)ccc2Cl)o1	-5	-2	4	6	.
C=C(CCO)C1=CCN(S(=O)C(C)(C)C)[C@H]1CCO (some centres undefined)	7	5	.	-11	.
NC(=O)CCn1c2ccccc2c2ccccc21	1	2	.	7	.
C=CCn1cc(-c2ccc(Cl)cc2)cc(C#N)c1=O	19	11	0	-22	.
COCCNC(=O)/C(C#N)=C/c1ccc(O)c([N+](=O)[O-])c1	-11	14	0	11	.
CN1C(=O)C(C)(C)c2cc(S(=O)(=O)N3CCN(c4ccccc4)CC3)ccc21	-1	-1	0	2	.
OCC[C@H]1C[C@H](O)[C@@H](O)[C@@]2(CCCc3ccccc3O2)O1	0	6	.	2	.
CCOC(=O)CSc1nnc(NCC(=O)OC)c(=O)[nH]1	1	-1	37*	-3	>38
COc1cccc(NC(=O)Nc2c(-c3ccc(F)cc3)nc3ncccn23)c1	.	.	.	-14	.
Cc1cc(C)cc(CC(Cc2nc3ccccc3[nH]2)c2nc3ccccc3[nH]2)c1 (centres undefined)	0	11	36*	0	>38
Cc1ccc(-c2cc(NC(=O)CCl)n(-c3ccccc3)n2)cc1	-2	5	73*	9	33*
Cc1ccc(NCCc2ccc(C)nc2)cc1	-1	6	-1	3	.
Nc1[nH]nc2nc(-c3ccccc3)[nH]c(=O)c12	0	-3	2	-21	.
CCOC(=O)c1nnc(-c2ccccc2)nc1Sc1ccccc1Cl	0	3	40*	-1	2*
SMILES	Mtb FBA inh	GDH-TPI counter	RecA intein inh	CCHF vOTU inh	GFP chromo cs
Cc1ccc(-c2ccc(C3C(C#N)=C(N)Oc4n[nH]c(C)c43)o2)cc1 (centres undefined)	-2	18	67*	1	36*
CC(NC(=O)COC(=O)c1cc(NS(=O)(=O)c2ccc(Cl)c([N+](=O)[O-])c2)ccc1O)C1CC2CCC1C2 (centres undefined)	0	4	48*	25	>38
Cc1nn(Cc2ccccc2)c2c1C(c1cccc(Cl)c1)C(C#N)=C(N)O2 (centres undefined)	1	14	73*	2	32*
O=C1CCCC2=C1C1(O)C(=O)c3ccccc3C1(O)O2 (centres undefined)	5	-5	89*	13	10*
CC(=O)Nc1ccc(NC(=O)c2nc(S(=O)(=O)Cc3ccccc3)ncc2Cl)cc1	2	10	40*	-4	26*
O=C(CCN1C(=O)C2CC=CCC2C1=O)Nc1nc(-c2ccc(F)c(F)c2)cs1 (centres undefined)	3	2	.	13	.
O=S(=O)(c1ccccc1)c1ncc(C(F)(F)F)cc1Cl	4	2	63*	17	25*
O=c1cc(-c2ccco2)oc2ccc(Cl)cc12	21	12	1	-6	.
COc1ccc(-n2ncc(C(C)NS(=O)(=O)c3cccs3)c2C)cc1 (centres undefined)	4	-5	2	-8	.
CC(C)c1nnc(NC(=O)CCC(=O)N2CCN(Cc3ccc(F)cc3)CC2)s1	0	2	-1	9	.
O=C(N/N=C/c1cc(Cl)cc([N+](=O)[O-])c1O)c1ccccc1NS(=O)(=O)c1cccs1	0	13	33*	8	>38
COc1cccc(-c2[nH]nc3c2C(c2ccsc2)C(C#N)=C(N)O3)c1 (centres undefined)	0	5	76*	-1	7.7*
CCn1c(COc2cccc3ccccc23)nnc1SCC(N)=O	-1	-8	3	3	>38
O=C(c1cc2c(=O)n3ccccc3nc2s1)N1CCN(c2cccc(Cl)c2)CC1	13	16	-3	-6	.
[O-]C1=N/[N+](=C/c2ccccc2Cl)CC1	0	-4	70*	3	17*
CCOC(=O)c1oc2nc(CC(C)C)c3c(c2c1N)CCC3	178*	5	31*	-64	>38
Nc1ccc(O)c2ccccc12	.	.	88*	.	11*
Cc1ccc(S(=O)(=O)NCCC(=O)OCC(=O)N(Cc2ccccc2)C(C)(C)C)cc1	1	-1	-2	-5	.
CCc1ccc(NC(=O)C(=O)N/N=C(\C)CC(=O)Nc2ccccn2)cc1	6	-3	36*	-22	>38
O=[N+]([O-])c1c(Nc2ccc(O)cc2)cc(Cl)c2nonc12	-8	10	95*	9	1*
CC(=O)N1C(=O)C2(C(C#N)=C(N)Oc3c2c(C)nn3-c2ccccc2)c2ccccc21 (centres undefined)	2	1	55*	-10	5.8*
N#Cc1nc(Cc2ccccc2)oc1NCc1cccnc1	0	0	1	-13	.
COc1cccc(N2CCN(C(=O)CSc3nc4ncccc4[nH]3)CC2)c1	.	.	.	-3	.
COc1cc(-c2[nH]nc3c2C(c2ccco2)C(C#N)=C(N)O3)cc(OC)c1OC (centres undefined)	-2	8	79*	8	9.1*
Cc1ccc(NC(=S)/C(=C(\[O-])c2ccc(C)c([N+](=O)[O-])c2)[n+]2ccccc2)cc1C	.	.	8	.	.
CC(=O)N(CCC(Cc1ccccc1)c1ccc2c(c1)OCO2)Cc1ccccc1F (centres undefined)	5	2	36*	-1	>38
CC(C)(C)C1CCC(=NNC(=O)c2cc3c(s2)CCCC3)CC1 (centres undefined)	1	12	5	21	.
COc1cccc(OC(=O)CSc2nnc(-c3ccccc3Br)o2)c1	1	9	74*	-11	26*
